# ALDH1A1 block – inhibitors of human aldehyde dehydrogenase 1A1; hit rate 7.3% among 220,000; Purified ALDH1A1, NADH fluorescence, propionaldehyde substrate; Potency, µM (highest dose often 75.3 µM), without a hit: at the highest dose activity, negative = inhibition, usual class: inhibitors; AID 1030; P00352;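 also: potency is read from the fitted curve at half-maximal effect; plate controls were no enzyme wells and a reference inhibitor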
# HPGD block – inhibitors of human 15-hydroxyprostaglandin dehydrogenase (HPGD); purified HPGD, NADH fluorescence kinetic, PGE2 substrate; Potency, µM, without a hit: at the highest dose activity change, negative = inhibition, usual class: inhibitors; P15428; hit rate 4.3% among 150,000; also: potency is read from the fitted curve at half-maximal effect
# Target sequence (P15428 whole entry, looked up): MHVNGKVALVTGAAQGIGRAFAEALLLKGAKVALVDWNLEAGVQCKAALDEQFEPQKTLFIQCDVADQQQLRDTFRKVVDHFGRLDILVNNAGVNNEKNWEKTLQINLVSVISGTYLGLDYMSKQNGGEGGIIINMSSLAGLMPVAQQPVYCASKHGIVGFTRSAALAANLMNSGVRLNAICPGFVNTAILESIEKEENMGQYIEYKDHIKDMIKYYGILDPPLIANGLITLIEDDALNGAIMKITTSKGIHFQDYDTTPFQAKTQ
#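 NADH formation kinetics: reaction with 30 uM PGE2 and 1 mM NAD+ (final), 20 nM enzyme, Tris-HCl pH 8 with Tween 20, after 15 min compound preincubation at room temperature. Fluorescence change, last versus first of five reads.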
# PNC inhibitor – inhibitors of perinucleolar compartment assembly; PC3M PTB-GFP, PNC prevalence imaging, 16 h; stronger effect = lower value; activity change (PNC), negative = inhibition, % at 10 µM; hit rate 3.1% among 140,000;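 active = readout at or below -70, meaning at least 70% loss of cells showing the perinucleolar compartment, a nuclear body marking cancer cells; inconclusive = readout between -30 and a set limit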;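 also: plate controls were DMSO wells for no effect and camptothecin positive control wells for full effect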
#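 PC3M cells stably expressing PTB-GFP, 750–1000 cells/well, treated 16 h at 37 °C with compound (23 nl of library stock), in duplicate. After paraformaldehyde fixation and Hoechst stain, imaged at 20x; PNC prevalence scored by image analysis.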
# Active calls of the source: *; u = inconclusive; x = no result given; ! = a repeat was not active; [ ] = remark or other dose. The list is not random: actives were taken first. Their share in the collection is about 11%. Unless noted, calls follow the shape of the dose curve; as a rule, active = well fitted inhibition curve with a large enough effect (not every such curve was filed as active); inconclusive = small, poorly fitted or top-dose-only effect, or another doubt; inactive = no such curve, though single readings can be large or run the other way. Unless noted, % is scaled to controls: 0 for no effect and ±100 for the full control effect.
SMILES,ALDH1A1 block,HPGD block,PNC inhibitor
Clc1ccccc1-c1nn2c(Cn3cnc4ccccc43)nnc2s1,20µM*,14.1µM*,-4.8
C=CCOC(=O)C1=C(C)Nc2ncnn2C1c1cccs1 (stereo unspecified),-2.0%,-6.3%,u
Cc1cccc2cc(C(c3nnnn3Cc3ccc4c(c3)OCO4)N3CCCC3)c(=O)[nH]c12 (stereo unspecified),u,-25.1%,17.3
C=CCN1C(=O)CN=C1Nc1cc(C)ccc1C,3.55µM*,-4.8%,4.1
Cc1ccc(C)c(N2CN(CCC3=CCCCC3)CNC2=S)c1,-5.0%,x,x
COc1ccc(-c2c(C)[nH]n3c(=O)c(Cc4ccccc4)c(C)nc23)cc1,-9.1%,-15.7%,24.4
CC(C)Cn1c(-c2ccc(C#N)cc2)nc2c1c(=O)[nH]c(=O)n2CC(C)C,u,u,38.6
COc1ccc(CCNC(=O)Cn2cc(C(F)(F)F)cc(Cl)c2=O)cc1,4.5%,-11.6%,u
Cc1nn(C)cc1CNC(=O)Nc1ccc(Cl)c(Cl)c1,-15.6%,15.8µM*,26.5
NNC(=O)C12CC3CC(C1)CC(n1ncnn1)(C3)C2,3.55µM*,-2.4%,7.8
CC1(C)Cc2c(sc3nc4n(-c5ccccc5)cnn4c(=O)c23)CO1,-10.1%,x,x
CCOC(=S)SCC(=O)O,u,-6.5%,x
N#CCCS(=O)(=O)c1ccccc1,-6.2%,-4.1%,x
O=C(Cc1cccs1)N1CCC(c2nc3c(nnn3Cc3ccccc3)c(=O)[nH]2)CC1,u,4.47µM*,-13.8
NS(=O)(=O)c1ccc(NCc2nc3ccccc3[nH]2)cc1,0.2%[13.5 µM],-3.6%,x
CCOC(=O)c1c(C)nc2sc3c(=O)[nH]cnc3c2c1-c1ccc(OC)cc1,u,u,38.3
COc1cc(C(c2sc3nc(C)nn3c2O)N2CC(C)OC(C)C2)cc(OC)c1OC (stereo unspecified),4.1%,-10.5%,-19.0
CCC1=C(OC(=O)N(CC)CC)N2C(=O)OC(=NCCOC)[C@]2(C)[C@H]2C1=CC[C@H]1C(=O)N(CC)C(=O)[C@H]12,-8.0%,-2.0%,x
CCOC(=O)C(NC(=O)c1ccccc1)(N1CCCC1=O)C(F)(F)F (stereo unspecified),8.4%,-14.1%,-84.9*
CCCn1c(C)cc(/C=C(\C#N)C(=O)OCC(=O)Nc2cccc(OC)c2)c1C,207.8%,u,-23.1
CC(NC(=O)c1ccc(Br)s1)C1CCCO1 (stereo unspecified),u,31.6µM*,4.9
CC(C)NC(=S)NNc1nc2ccccc2s1,0.562µM*,x,x
O=C(O)c1cc(O)c2c(c1)C(=O)c1cccc(O)c1C2=O,u,u,60.7
NC(=O)c1nn(-c2ccc(Oc3ccccc3)cc2)c(=O)cc1O,2.1%,x,x
C=C1c2cc(C)ccc2NC(=O)N1c1ccccc1,u,-25.5%,60.3
SMILES,ALDH1A1 block,HPGD block,PNC inhibitor
CCC(C)(C)NC(=O)C(c1cccnc1)N(C(=O)c1csnn1)c1ccc(C)cc1 (stereo unspecified),-4.5%,x,x
Cc1cc(C)c(C2=NOC3C4CCC(C4)C23)c(C)c1 (stereo unspecified),0.0%,-27.0%,-25.7
COC1=NS(=O)(=O)c2ccccc21,8.3%,-5.9%,u
COc1ccc(Br)cc1CN(C)CC(=O)Nc1cccc(S(N)(=O)=O)c1,1.9%,x,x
CCN1CCN(c2ccc(S(=O)(=O)N(CC)CC)cc2[N+](=O)[O-])CC1,7.4%,-0.9%,6.7
O=c1cc(CN2CCC(Cc3ccccc3)CC2)nc2sccn12,-1.7%,x,x
N#C/C(=C\c1ccc(O)c(O)c1)C(=O)NCCCc1ccccc1,u,31.6µM*,7.6
CN(Cc1ccccc1)c1ccc(N2C(=O)CCCC2=O)cc1[N+](=O)[O-],13.8%,-4.1%,-16.8
COc1cccc(OC)c1C(=O)Oc1ccc2c(c1)O/C(=C\c1ccncc1)C2=O,u,-13.6%,28.8
CCCn1c(CN(C)Cc2ccccc2)nc2c1c(=O)n(C)c(=O)n2C,-5.9%,-12.0%,-22.3
CCOc1ccc(C(=O)NCC(=O)OCc2ccc(F)cc2Cl)cc1,-4.8%,-1.9%,6.0
COC(=O)Nc1ccc(C)c2nsnc12,-1.4%,x,-12.7
Cc1ccc(OCC(=O)NC(=S)Nc2cccc(NC(=O)c3ccc(Cl)cc3Cl)c2)cc1,-8.5%,-7.2%,-15.5
CC(C)(C)c1ccc(S(=O)(=O)/C=C/C#N)cc1,0.112µM*,10µM*,x
COC(=O)C1C(=O)NC(SC)=C(C#N)C1c1ccccc1F (stereo unspecified),u,-3.7%,-14.5
O=C(c1ccccc1)c1ccc(-c2ccc(O)cc2)cc1,-12.1%,x,x
CCC1=C2CC[C@H]3C(=O)N(CC)C(=O)[C@H]3[C@H]2[C@@]2(C)C(=O)N(CC(=O)OC)C(=O)N2C1=O,17.8µM*,-12.0%,x
Cn1c(N2CCC(C(N)=O)CC2)nc2c1c(=O)n(Cc1cccc(Br)c1)c(=O)n2C,3.4%,-20.1%,2.9
CCN1CCc2c(sc(NC(=O)CN3C(=O)c4ccccc4C3=O)c2C(N)=O)C1,9.4%,x,x
Cc1cc(NC(=O)C(=O)c2cn(C)c3ccccc23)no1,-1.1%,x,x
COc1ccc(O[C@H]2C=C[C@@H](c3ccccc3)O[C@H]2COC(=O)CC/C(C)=N\OC[C@@H](C)[C@H](OCc2ccccc2)C(C)C)cc1,1.3%[13.5 µM],x,x
CN(C)c1ccc(SC#N)cc1,12.6µM*,x,x
CS(=O)(=O)N(CC(=O)N1CCCCCC1)Cc1ccc(Cl)cc1,u,-2.3%,-107.0*
COc1ccc(/C=C2\CCCc3c2nc2ccccc2c3C(=O)OCC(=O)c2c(N)n(C)c(=O)n(C)c2=O)cc1,4.1%,-3.5%,12.5
O=C(/C=C/Nc1ccc(F)cc1)c1ccc(Br)cc1,-0.1%,x,x
SMILES,ALDH1A1 block,HPGD block,PNC inhibitor
COc1ccc(N2C(=O)CC(NCCNc3ccc([N+](=O)[O-])cn3)C2=O)cc1 (stereo unspecified),1.78µM*,-15.6%,-100.4*
CCC(=O)Nc1sc(Cc2ccccc2)c(C)c1C(N)=O,22.4µM*,x,x
O=C(CN1C(=O)NC2(CCCCC2)C1=O)NCc1cccs1,10.2%,-0.3%,-27.7
COC(=O)[C@@]1(Cc2ccc(OC)cc2)[C@H]2c3cc(C(=O)N(C)C)n(CCc4ccc(O)c(OC)c4)c3C[C@H]2CN1C(=O)c1ccccc1,3.6%,-6.9%,x
O=C(CN1CCN(C(=O)c2ccco2)CC1)Nc1ccc2c(c1)OCCO2,12.6µM*,-8.7%,10.1
OCCC1CN(Cc2c(O)ccc3ccccc23)CCN1CCc1ccccc1 (stereo unspecified),11.2µM*,x,x
Cc1nnc(SCC(=O)N2CCN(C(=O)c3ccco3)CC2)n1-c1ccccc1,28.2µM*,x,x
COC(=O)C1=C(CSc2nccn2C)NC(=O)NC1c1cc(C)ccc1C (stereo unspecified),-14.2%,-8.9%,39.7
O=C(Cc1ccc2c(c1)CCCC2)Nc1ccccc1Br,-10.7%,25.1µM*,18.2
O=C(c1ccccc1)c1ccccc1,25.1µM*!,-5.3%,x
O=C(Nc1ccc([N+](=O)[O-])cc1)Nc1ccc(OC(F)F)c(Cl)c1,-1.4%,-4.4%,-113.4*

# From PubChem
